Inconclusive results are not listed. Active and inactive are the calls of the source. Calls follow the shape of the dose curve; as a rule, active = well fitted curve in the direction sought with a large enough effect; inconclusive = small, poorly fitted or top-dose-only effect, or another doubt; inactive = no such curve, though single readings can be large; an effect the other way counts as inactive or inconclusive.
How the values were obtained:
[1] = qHTS of pediatric cancer cell lines to identify multiple opportunities for drug repurposing: Confirmatory screen for Rh30 cells (AID 1347126); also: nearly all actives have a fitted effect of over 55% in size; also: potency is read from the fitted curve at half-maximal effect
How it was run: (§1)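 Cells (500-1,000/well) in growth media were settled 5 h at 37 degrees C, then given compounds for 48 h. Viability was read as CellTiter-Glo luminescence. Primary runs used MIPE at 11 points (0.78 nM-46 µM) and NPC at 8 points (0.59 nM-46 µM); follow-ups used 11 points.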

[2] = qHTS of pediatric cancer cell lines to identify multiple opportunities for drug repurposing: Confirmatory screen for Saos-2 cells (AID 1347127); also: nearly all actives have a fitted effect of over 60% in size; also: potency is read from the fitted curve at half-maximal effect
How it was run: as §1

[3] = qHTS of pediatric cancer cell lines to identify multiple opportunities for drug repurposing: Confirmatory screen for SK-N-SH cells (AID 1347129);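 also: cells exposed to compound for 48 h before viability read; plate controls were DMSO for no effect and bortezomib control for full effect; nearly all actives have a fitted effect of over 60% in size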
How it was run: as §1

[4] = tested on: Zika virus NS2B-NS3 protease (unlinked); assay: Optimization of GU AMC qHTS for Zika virus inhibitors: Unlinked NS2B-NS3 protease assay (AID 1347151);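 also: series mostly up to about 52 µM; 0% = no-inhibitor control and -100% = no-enzyme control; nearly all actives have a fitted effect of over 80% in size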
How it was run: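 Fluorescence gain (340/450 nm) over 15 min at room temperature, ~20% conversion, gave percent inhibition fitted to a 4-parameter Hill equation; enzyme was unlinked NS2B-NS3 (25 nM final), pH 8.0 Tris buffer.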

[5] = qHTS to identify inhibitors of the type 1 interferon - major histocompatibility complex class I in skeletal muscle: primary screen against the NCATS LOPAC collection (AID 1347405);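 also: lytic HiBiT luminescence reporting HLA-B protein level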; also: potency is read from the fitted curve at half-maximal effect; as to activity change, negative = inhibition: % is scaled to controls: 0 for no effect and ±100 for the full control effect
How it was run: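 Immortalized human C25cl48 myoblasts with HiBiT knocked into endogenous HLA-B*08:01 were stimulated with 4.0 ng/ml IFN-beta and given compounds in a 7-point, 1:4.3 titration from 46 uM final; after 24 hrs, lytic HiBiT luminescence was read.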

[6] = qHTS to identify inhibitors of the type 1 interferon - major histocompatibility complex class I in skeletal muscle: primary screen against the NCATS Pharmaceutical Collection (AID 1347407);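 also: luminescence of HiBiT knocked into endogenous HLA-B as interferon-induced MHC class I level; % is scaled to controls: 0 for no effect and ±100 for the full control effect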
How it was run: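 Compounds […] were added to CRISPR-engineered HLA-B-HiBiT C25cl48 human myoblasts with 4.0 ng/ml IFN-beta. After 24 hrs at 37 C, cells were lysed and HiBiT luminescence measured.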

[7] = biological target: N-terminal Xaa-Pro-Lys N-methyltransferase 1 (Homo sapiens) (UniProt Q9BV86); assay: qHTS Assay for Inhibitors of N-terminal methyltransferase 1 (NTMT1): LOPAC validation of the NTMT1 SAHH-coupled ThioGlo3 Assay (AID 1347143); also: nearly all actives have a fitted effect of over 70% in size; also: potency is read from the fitted curve at half-maximal effect; as to activity change, negative = inhibition: % is scaled to controls: 0 for no effect and ±100 for the full control effect
How it was run: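 Fluorescence read-out (excitation 340nm, emission 450nm) of SAH-derived thiol, measured via SAHH coupling and ThioGlo3, taken immediately and after a 30 min room-temperature reaction, then normalized to the background read. Enzyme: NTMT1 at 125nM; cofactor SAM 100uM in the added reagent.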

[8] = tested on: Zika virus NS2B-NS3 protease; assay: Primary screen GU AMC qHTS for Zika virus inhibitors (AID 1347154);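 also: 0% = no-inhibitor control and -100% = no-enzyme control; nearly all actives have a fitted effect of over 70% in size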
How it was run: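 Unlinked Zika NS2B hydrophilic domain/NS3 protease domain noncovalent complex (25 nM final) in 10 mM Tris-HCl pH 8.0, 0.01% Tween 20, with AMC peptide substrate. Fluorescence (ex 340, em 450 nm) change over 15 min, room temperature; percent inhibition fitted to 4-parameter Hill equation.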

[9] = biological target: Lysine-specific demethylase 5B (Homo sapiens) (UniProt Q9UGL1); assay: Optimization screen for KDM5B Histone Demethylases FDH coupled qHTS against the LOPAC library (AID 1347166); also: 0% is about no effect
How it was run: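 KDM5BDeltaAP (200nM final) preincubated 10 min with compound, then 12.5uM H3K4Me3, 25uM a-ketoglutarate, ascorbate, Fe(II), NAD+ and FDH added; 50mM HEPES pH 7.5, 0.01% Tween-20. NADH fluorescence (340/450 nm) change over 30 min, room temperature.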

Lysine-specific demethylase 5B (Homo sapiens), sequence (Q9UGL1 whole entry, looked up): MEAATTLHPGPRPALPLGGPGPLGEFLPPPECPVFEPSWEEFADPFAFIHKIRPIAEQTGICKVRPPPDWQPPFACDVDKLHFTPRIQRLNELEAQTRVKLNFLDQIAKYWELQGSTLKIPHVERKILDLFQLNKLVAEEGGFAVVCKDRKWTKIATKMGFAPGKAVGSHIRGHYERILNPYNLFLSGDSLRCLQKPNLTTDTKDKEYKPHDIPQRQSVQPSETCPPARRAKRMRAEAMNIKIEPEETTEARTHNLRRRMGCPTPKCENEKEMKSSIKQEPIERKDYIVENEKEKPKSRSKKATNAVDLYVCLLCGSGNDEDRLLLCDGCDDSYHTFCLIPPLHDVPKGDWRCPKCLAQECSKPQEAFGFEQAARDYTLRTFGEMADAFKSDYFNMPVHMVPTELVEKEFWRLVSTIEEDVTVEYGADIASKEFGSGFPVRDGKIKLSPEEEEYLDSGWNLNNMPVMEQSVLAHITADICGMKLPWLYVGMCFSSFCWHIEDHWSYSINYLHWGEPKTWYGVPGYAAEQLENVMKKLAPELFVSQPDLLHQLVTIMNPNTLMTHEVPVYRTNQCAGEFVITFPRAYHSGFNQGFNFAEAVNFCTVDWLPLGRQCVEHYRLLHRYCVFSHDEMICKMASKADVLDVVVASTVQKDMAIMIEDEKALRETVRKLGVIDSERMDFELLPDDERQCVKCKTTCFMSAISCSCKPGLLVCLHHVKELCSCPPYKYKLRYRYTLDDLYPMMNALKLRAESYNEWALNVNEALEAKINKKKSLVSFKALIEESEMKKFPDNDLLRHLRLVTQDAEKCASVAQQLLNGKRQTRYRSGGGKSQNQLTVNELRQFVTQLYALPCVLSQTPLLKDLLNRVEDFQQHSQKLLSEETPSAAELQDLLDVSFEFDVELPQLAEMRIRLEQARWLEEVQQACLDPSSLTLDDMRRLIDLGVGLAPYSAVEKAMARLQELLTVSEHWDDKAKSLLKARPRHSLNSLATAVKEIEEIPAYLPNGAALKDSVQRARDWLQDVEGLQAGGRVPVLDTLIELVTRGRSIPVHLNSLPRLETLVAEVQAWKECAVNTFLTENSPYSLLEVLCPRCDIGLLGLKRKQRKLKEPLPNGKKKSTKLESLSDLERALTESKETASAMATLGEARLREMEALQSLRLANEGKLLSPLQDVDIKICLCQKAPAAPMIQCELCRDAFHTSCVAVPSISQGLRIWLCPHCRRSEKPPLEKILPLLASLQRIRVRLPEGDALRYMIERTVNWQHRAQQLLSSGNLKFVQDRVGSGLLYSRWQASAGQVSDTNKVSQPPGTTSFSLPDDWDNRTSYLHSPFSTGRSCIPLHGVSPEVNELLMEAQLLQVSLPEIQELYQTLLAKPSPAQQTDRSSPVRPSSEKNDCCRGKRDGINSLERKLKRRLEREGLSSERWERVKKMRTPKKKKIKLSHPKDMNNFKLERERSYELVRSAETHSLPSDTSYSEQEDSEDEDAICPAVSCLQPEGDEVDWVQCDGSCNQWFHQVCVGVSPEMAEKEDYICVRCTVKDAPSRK
N-terminal Xaa-Pro-Lys N-methyltransferase 1 (Homo sapiens), sequence (Q9BV86 whole entry, looked up): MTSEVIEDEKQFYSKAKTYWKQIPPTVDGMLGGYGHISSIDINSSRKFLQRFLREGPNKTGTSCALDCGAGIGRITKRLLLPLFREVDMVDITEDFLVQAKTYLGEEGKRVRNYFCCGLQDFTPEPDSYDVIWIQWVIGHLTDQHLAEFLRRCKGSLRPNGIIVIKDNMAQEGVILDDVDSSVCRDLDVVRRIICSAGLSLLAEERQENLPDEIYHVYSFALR

Nc1nc(N)c2nc(-c3ccccc3)c(N)nc2n1
inactive: Potency [1] | Potency [2] | Potency [3] | Potency [4] | Potency [5] | Potency [6]

CN(C)CCOC(=O)COc1ccc(Cl)cc1
inactive: Potency [4] | outcome [8] | Potency [9] | Potency [5] | Potency [6]
active: Potency [7] 56.2 µM

COCCCC/C(=N\OCCN)c1ccc(C(F)(F)F)cc1
inactive: Potency [7] | Potency [4] | outcome [8] | Potency [9] | Potency [5]

O=C(CCCN1CCC(O)(c2cccc(C(F)(F)F)c2)CC1)c1ccc(F)cc1
inactive: Potency [7] | Potency [4] | outcome [8] | Potency [9] | Potency [5] | Potency [6]

CC(C)(Oc1ccc(CCNC(=O)c2ccc(Cl)cc2)cc1)C(=O)O
inactive: Potency [7] | Potency [4] | outcome [8]

Cc1nc2c([nH]1)c(=O)n(C)c(=O)n2Cc1ccco1
inactive: Potency [7] | Potency [4] | outcome [8] | Potency [9] | Potency [5] | Potency [6]

CN1CCN(C2=Nc3ccccc3Oc3ccc(Cl)cc32)CC1
inactive: Potency [7] | Potency [4] | outcome [8] | Potency [9] | Potency [5] | Potency [6]

C[C@]12C=CC(=O)C=C1CC[C@H]1[C@@H]3C[C@@H](O)[C@](O)(C(=O)CO)[C@@]3(C)C[C@H](O)[C@@]12F
inactive: Potency [3] | Potency [7] | Potency [4] | outcome [8] | Potency [9]
active: Potency [1] 7.37 µM | Potency [2] 9.27 µM

Cc1nnc(SCC2=C(C(=O)O)N3C(=O)[C@@H](NC(=O)Cn4cnnn4)[C@H]3SC2)s1
active: Potency [7] 50.1 µM
inactive: Potency [4] | outcome [8]

CN(C)C(=O)Oc1cccc([N+](C)(C)C)c1
inactive: Potency [7] | Potency [4] | outcome [8] | Potency [9] | Potency [5] | Potency [6]

CC(=O)Nc1nnc(S(N)(=O)=O)s1
inactive: Potency [7] | Potency [4] | outcome [8] | Potency [9] | Potency [5] | Potency [6]

COCCc1ccc(OCC(O)CNC(C)C)cc1 (stereo not drawn)
inactive: Potency [7] | Potency [4] | outcome [8] | Potency [9] | Potency [5] | Potency [6]

O=C(O)CN(CCN(CC(=O)O)CC(=O)O)CCN(CC(=O)O)CC(=O)O
inactive: Potency [7] | Potency [4] | outcome [8] | Potency [9] | Potency [5] | Potency [6]

CC(C)(C)NCC(O)c1cc(O)cc(O)c1 (stereo not drawn)
inactive: Potency [7] | Potency [4] | outcome [8] | Potency [5] | Potency [6]

Nc1ncn([C@@H]2O[C@H](CO)[C@@H](O)[C@H]2O)c(=O)n1
inactive: Potency [7] | Potency [4] | outcome [8] | Potency [9] | Potency [6]
active: Potency [5] 8.91 µM

NC(Cc1ccc(Cl)cc1)C(=O)O (stereo not drawn)
inactive: Potency [7] | Potency [4] | activity change, negative = inhibition [8] -1.34% [at 0.59 µM] | Potency [9] | Potency [5] | activity change, negative = inhibition [6] 1.91% [at 0.727 µM]

CCCCCN(CCCCC)C(=O)C(CCC(=O)O)NC(=O)c1ccc(Cl)c(Cl)c1 (stereo not drawn)
inactive: Potency [7] | Potency [4] | outcome [8] | Potency [9] | Potency [5] | Potency [6]

CCN(Cc1ccncc1)C(=O)C(CO)c1ccccc1 (stereo not drawn)
inactive: Potency [7] | Potency [4] | outcome [8] | Potency [9] | Potency [5] | Potency [6]

CNCCC(Oc1ccccc1OC)c1ccccc1 (stereo not drawn)
inactive: Potency [7] | Potency [4] | outcome [8] | Potency [9] | Potency [5] | Potency [6]

CCCN(CCC)C(=O)C(CCC(=O)O)NC(=O)c1ccccc1 (stereo not drawn)
inactive: Potency [7] | Potency [4] | outcome [8] | Potency [9] | Potency [5] | Potency [6]

C[C@]12CCC(=O)C=C1CC[C@@H]1[C@@H]2CC[C@@]2(C)[C@H]1CC[C@]2(O)C(=O)CO
inactive: Potency [7] | Potency [4] | outcome [8] | Potency [9] | Potency [5] | Potency [6]

CC[N+](C)(C)c1cccc(O)c1
inactive: Potency [7] | Potency [4] | outcome [8] | Potency [9] | Potency [5] | Potency [6]

CO[C@@]1(NC(=O)CSCC#N)C(=O)N2C(C(=O)O)=C(CSc3nnnn3C)CS[C@@H]21
inactive: Potency [7] | Potency [4] | outcome [8] | Potency [5] | Potency [6]

NC(N)=N/N=C/c1c(Cl)cccc1Cl
inactive: Potency [7] | Potency [4] | outcome [8] | Potency [5]

CCCN(CCC)CCc1cccc2c1CC(=O)N2
inactive: Potency [7] | Potency [4] | outcome [8] | Potency [9] | Potency [5] | Potency [6]

CC(=O)Oc1cc(C(C)C)c(OCCN(C)C)cc1C
inactive: Potency [7] | Potency [4] | outcome [8] | Potency [9] | Potency [5] | Potency [6]

CCN(CC)CCNC(=O)c1cc(S(C)(=O)=O)ccc1OC
inactive: Potency [7] | Potency [4] | outcome [8] | Potency [9] | Potency [5] | Potency [6]

COc1ccc([C@@H]2Sc3ccccc3N(CCN(C)C)C(=O)[C@@H]2OC(C)=O)cc1
inactive: Potency [7] | Potency [4] | outcome [8] | Potency [9] | Potency [5] | Potency [6]
